# The supplement of paper PMC10037445
# Whole data set: some 2,900 compounds, median “NF-kB SEAP reporter activity, fold change vs agonist alone” near 0.99, cut for the highest 2% near 2.6. The sample holds the highest values, similar compounds and a random draw of the others, so the mix is not that of the screen.
# Experiments:
# [1] = tested on: RAW-Dual; experiment: NF-kB SEAP reporter activity, fold change vs agonist alone; higher = enhanced NF-kB activity
# Outline: (§1)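 After 50 nL of library stock was delivered by pin tool to RAW-Dual macrophages (50,000 cells/well, DMEM, 384-well plates), a PRR agonist was added 1 h later and the plates were kept at 37 °C, 5% CO2. Twenty hours later, IRF was read from supernatant by QuantiLuc luminescence and NF-κB by QuantiBlue absorbance at 620 nm. Reporter activity is stated as fold change over agonist-alone wells. Wells with IncuCyte confluency under 70% of agonist controls in both mask sets were counted as cytotoxic.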
# [2] = tested on: RAW-Dual; experiment: NF-kB SEAP reporter activity, fold change vs agonist alone; cytotoxicity flag (confluency mask): not cytotoxic; higher = enhanced NF-kB activity
# Outline: as §1
# [3] = tested on: RAW-Dual; experiment: NF-kB SEAP reporter activity, fold change vs agonist alone; cytotoxicity flag (confluency mask): cytotoxic (confluency <70% of control); higher = enhanced NF-kB activity
# Outline: as §1
# [4] = library stock concentration (final ~1000-fold dilution): 10 mM, cytotoxicity flag (confluency mask): not cytotoxic, agonist: Imiquimod (TLR7) […]
# [5] = library stock concentration (final ~1000-fold dilution): 10 mM, cytotoxicity flag (confluency mask): not cytotoxic, agonist: MPLA (TLR4) […]
# [6] = library stock concentration (final ~1000-fold dilution): 10 mM, cytotoxicity flag (confluency mask): cytotoxic (confluency <70% of control), agonist: Imiquimod (TLR7) […]
# [7] = library stock concentration (final ~1000-fold dilution): 10 mM, cytotoxicity flag (confluency mask): cytotoxic (confluency <70% of control), agonist: MPLA (TLR4) […]
# [8] = agonist: ODN 1826 (TLR9) 0.5 ug/mL
# [9] = agonist: Pam2CSK4 (TLR2/6) 0.1 ug/mL
# [10] = agonist: Pam3CSK4 (TLR2/1) 0.1 ug/mL
structure (smiles),measurement,setting,value
CC(C)(O)CNc1ncc(-c2ccnc(Nc3ccncc3)n2)c(CC2CC2)n1,NF-kB SEAP reporter activity,[1]; [4],0.914
same,NF-kB SEAP reporter activity,[1]; [5],2.18
Nc1ncc(-c2ccnc(Nc3ccncc3)n2)c(CC2CC2)n1,NF-kB SEAP reporter activity,[1]; [6],0.641
same,NF-kB SEAP reporter activity,[1]; [7],2.13
CC(C)(O)CNc1ncc(-c2ccnc(Nc3ccnc(Cl)c3)n2)c(CC2CC2)n1,NF-kB SEAP reporter activity,[1]; [4],0.784
same,NF-kB SEAP reporter activity,[1]; [5],2.07
CC(C)(O)CNc1ncc(-c2ccnc(Nc3ccnc(Cl)c3)n2)c(CC2CC2)n1 (library stock concentration (final ~1000-fold dilution): 10 mM),NF-kB SEAP reporter activity,[2]; agonist: LPS (TLR4) 0.1 ug/mL,5.81
same,NF-kB SEAP reporter activity,[2]; [8],0.935
same,NF-kB SEAP reporter activity,[2]; [9],1.41
same,NF-kB SEAP reporter activity,[2]; [10],1.8
CCNC1CC(C)S(=O)(=O)c2sc(S(N)(=O)=O)cc21.Cl (stereo not given),NF-kB SEAP reporter activity,"[1]; library stock concentration (final ~1000-fold dilution): 10 mM water, cytotoxicity flag (confluency mask): not cytotoxic, agonist: Imiquimod (TLR7) […]",0.908
same,NF-kB SEAP reporter activity,"[1]; library stock concentration (final ~1000-fold dilution): 10 mM water, cytotoxicity flag (confluency mask): not cytotoxic, agonist: MPLA (TLR4) […]",0.982
CCNC1CC(C)S(=O)(=O)c2sc(S(N)(=O)=O)cc21.Cl (stereo not given) (library stock concentration (final ~1000-fold dilution): 10 mM water),NF-kB SEAP reporter activity,[2]; agonist: LPS (TLR4) 0.1 ug/mL,1.49
same,NF-kB SEAP reporter activity,[2]; [8],1.13
same,NF-kB SEAP reporter activity,[2]; [9],1.09
same,NF-kB SEAP reporter activity,[2]; [10],0.997
CCc1ccc(OCc2ccccc2C(=O)Nc2ccc3nc(C)cc(N)c3c2)cc1.Cl,NF-kB SEAP reporter activity,[1]; [6],0.265
same,NF-kB SEAP reporter activity,[1]; [7],0.216
CCc1ccc(OCc2ccccc2C(=O)Nc2ccc3nc(C)cc(N)c3c2)cc1.Cl (library stock concentration (final ~1000-fold dilution): 10 mM),NF-kB SEAP reporter activity,[3]; agonist: LPS (TLR4) 0.1 ug/mL,0.212
same,NF-kB SEAP reporter activity,[3]; [8],0.198
same,NF-kB SEAP reporter activity,[3]; [9],0.0939
same,NF-kB SEAP reporter activity,[3]; [10],0.336
CCCN1CCCCC1C(=O)Nc1c(C)cccc1C (stereo not given),NF-kB SEAP reporter activity,[1]; [5],1.09
CCCN1CCCCC1C(=O)Nc1c(C)cccc1C (stereo not given) (library stock concentration (final ~1000-fold dilution): 10 mM),NF-kB SEAP reporter activity,[2]; agonist: LPS (TLR4) 0.1 ug/mL,1.03
same,NF-kB SEAP reporter activity,[2]; [8],1.03
same,NF-kB SEAP reporter activity,[2]; [9],0.952
same,NF-kB SEAP reporter activity,[2]; [10],1.06
Cc1ccc(C(=O)N(CCCN)C(c2nc3cc(Cl)ccc3c(=O)n2Cc2ccccc2)C(C)C)cc1 (stereo not given) (library stock concentration (final ~1000-fold dilution): 10 mM),NF-kB SEAP reporter activity,[3]; agonist: LPS (TLR4) 0.1 ug/mL,0.331
same,NF-kB SEAP reporter activity,[3]; [8],0.254
same,NF-kB SEAP reporter activity,[3]; [9],0.0886
same,NF-kB SEAP reporter activity,[3]; [10],0.27
Cc1ccc(C(=O)N(CCCN)C(c2nc3cc(Cl)ccc3c(=O)n2Cc2ccccc2)C(C)C)cc1 (stereo not given),NF-kB SEAP reporter activity,[1]; [6],1.41
same,NF-kB SEAP reporter activity,[1]; [7],0.878
COC1C(=O)C2(C)C(OC)CC3OCC3(OC(C)=O)C2C(OC(=O)c2ccccc2)C2(O)CC(OC(=O)C(O)C(NC(=O)OC(C)(C)C)c3ccccc3)C(C)=C1C2(C)C (stereo not given),NF-kB SEAP reporter activity,[1]; [4],1.57
same,NF-kB SEAP reporter activity,[1]; [5],1.25
COC1C(=O)C2(C)C(OC)CC3OCC3(OC(C)=O)C2C(OC(=O)c2ccccc2)C2(O)CC(OC(=O)C(O)C(NC(=O)OC(C)(C)C)c3ccccc3)C(C)=C1C2(C)C (stereo not given) (library stock concentration (final ~1000-fold dilution): 10 mM),NF-kB SEAP reporter activity,[2]; agonist: LPS (TLR4) 0.1 ug/mL,1.71
same,NF-kB SEAP reporter activity,[2]; [8],1.2
same,NF-kB SEAP reporter activity,[2]; [9],1.01
same,NF-kB SEAP reporter activity,[2]; [10],0.912
Oc1ccc(Nc2nc(-c3ccc(Cl)cc3)cs2)cc1 (library stock concentration (final ~1000-fold dilution): 10 mM),NF-kB SEAP reporter activity,[2]; agonist: LPS (TLR4) 0.1 ug/mL,0.311
same,NF-kB SEAP reporter activity,[2]; [8],0.27
same,NF-kB SEAP reporter activity,[2]; [9],0.227
same,NF-kB SEAP reporter activity,[2]; [10],0.157
O=C(NCc1cccc(O)c1)Nc1nc(-c2ccncc2)cs1,NF-kB SEAP reporter activity,[1]; [4],1.3
same,NF-kB SEAP reporter activity,[1]; [5],1.45
Oc1ccc(Nc2nc(-c3ccc(Cl)cc3)cs2)cc1,NF-kB SEAP reporter activity,[1]; [4],0.665
same,NF-kB SEAP reporter activity,[1]; [5],0.836
Cc1cccc(Nc2nc(-c3ccncc3)cs2)c1 (library stock concentration (final ~1000-fold dilution): 10 mM),NF-kB SEAP reporter activity,[2]; agonist: LPS (TLR4) 0.1 ug/mL,2.85
same,NF-kB SEAP reporter activity,[2]; [8],1.3
same,NF-kB SEAP reporter activity,[2]; [9],0.662
same,NF-kB SEAP reporter activity,[2]; [10],1
Cc1cccc(Nc2nc(-c3ccncc3)cs2)c1,NF-kB SEAP reporter activity,[1]; [4],1.89
same,NF-kB SEAP reporter activity,[1]; [5],2.08
O=C(NCc1cccc(O)c1)Nc1nc(-c2ccncc2)cs1 (library stock concentration (final ~1000-fold dilution): 10 mM),NF-kB SEAP reporter activity,[2]; agonist: LPS (TLR4) 0.1 ug/mL,1.01
same,NF-kB SEAP reporter activity,[2]; [8],1.21
same,NF-kB SEAP reporter activity,[2]; [9],1.24
same,NF-kB SEAP reporter activity,[2]; [10],1.88
CCCOc1ccc(S(=O)(=O)NCCC2CCCN2C)cc1-c1nc(=O)c2c([nH]1)c(CCC)nn2C (stereo not given) (library stock concentration (final ~1000-fold dilution): 10 mM),NF-kB SEAP reporter activity,[2]; agonist: LPS (TLR4) 0.1 ug/mL,1.02
same,NF-kB SEAP reporter activity,[2]; [8],0.517
same,NF-kB SEAP reporter activity,[2]; [9],0.99
same,NF-kB SEAP reporter activity,[2]; [10],1.14
CCCOc1ccc(S(=O)(=O)NCCC2CCCN2C)cc1-c1nc(=O)c2c([nH]1)c(CCC)nn2C (stereo not given),NF-kB SEAP reporter activity,[1]; [4],1.42
same,NF-kB SEAP reporter activity,[1]; [5],1.28
COc1cc(F)c(F)c(Nc2ccc(I)cc2F)c1NS(=O)(=O)C1(CC(O)CO)CC1 (stereo not given),NF-kB SEAP reporter activity,[1]; [4],0.885
same,NF-kB SEAP reporter activity,[1]; [5],0.968
COc1cc(F)c(F)c(Nc2ccc(I)cc2F)c1NS(=O)(=O)C1(CC(O)CO)CC1 (stereo not given) (library stock concentration (final ~1000-fold dilution): 10 mM),NF-kB SEAP reporter activity,[2]; agonist: LPS (TLR4) 0.1 ug/mL,1.01
same,NF-kB SEAP reporter activity,[2]; [8],0.915
same,NF-kB SEAP reporter activity,[2]; [9],0.342
same,NF-kB SEAP reporter activity,[2]; [10],0.427
Cl.Cl.Fc1ccc(C(c2ccc(F)cc2)N2CCN(C/C=C/c3ccccc3)CC2)cc1,NF-kB SEAP reporter activity,[1]; [4],1.99
same,NF-kB SEAP reporter activity,[1]; [5],1.65
Cl.Cl.Fc1ccc(C(c2ccc(F)cc2)N2CCN(C/C=C/c3ccccc3)CC2)cc1 (library stock concentration (final ~1000-fold dilution): 10 mM),NF-kB SEAP reporter activity,[2]; agonist: LPS (TLR4) 0.1 ug/mL,2.45
same,NF-kB SEAP reporter activity,[2]; [8],1.44
same,NF-kB SEAP reporter activity,[2]; [9],0.829
same,NF-kB SEAP reporter activity,[2]; [10],1.09
